This is a sample that favours compounds with a hit; in the whole collection about 19% have one here.
IL1B secr inh: qHTS for Inhibitors of Inflammasome Signaling: IL-1-beta AlphaLISA Primary Screen; THP-1 LPS/ATP IL-1B secretion, AlphaLISA, 16 h; active compounds read low; activity change, % at 57.5 µM; 360,000 compounds, 4.7% hits; AID 743279, 2014; in the data active means activity change below about -50%; inconclusive means mostly about -30% to -49%
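THP-1 cells pretreated 1 hr with compounds (up to 57.5 uM final), then stimulated with LPS (250 ng/mL final) plus ATP (1.25 mM final); secreted IL-1B measured by AlphaLISA after 16 hr, decreased signal indicating inhibition.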
DT40 TDP1 no CPT: qHTS for Inhibitors of human tyrosyl-DNA phosphodiesterase 1 (TDP1): qHTS in cells in absence of CPT. DT40 Tdp1-/- hTDP1 cells, no CPT, ATP luminescence, 48 h. Potency, µM (titrated, usually from 46.2 µM), without a hit: at the top dose activity change, negative = growth inhibition, usual class: inhibitors. 420,000 compounds, 15% hits; further: potency means the concentration at half of the fitted maximal effect; nearly all actives have a fitted effect of over 55% in size
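DT40 Tdp1-/-;hTDP1 cells, no CPT (DMSO vehicle only), 400 cells/well; compounds pin-transferred; ≥48 hr, 37 °C; CellTiter-Glo 30 min RT dark, luminescence read.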
HT1080 IDH1KD tx: qHTS for induction of synthetic lethality in tumor cells producing 2HG: qHTS for the HT-1080-IDH1KD cell line; HT-1080 IDH1 knockdown viability, ATP luminescence, 48 h; Potency, µM (top dose mostly 46.1 µM), inactives show at the highest dose activity, negative = toxicity, hits mostly cytotoxic; 360,000 compounds, 2% hits; AID 686971, 2013;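 further: potency means the concentration at half of the fitted maximal effect; 0% = DMSO wells and -100% = cell-free medium wells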
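After a 2 h attachment period, IDH1KD HT-1080 cells took pin-transferred compound for 48 h at 37 °C; ATP-based luminescence after 10 min room-temperature reagent incubation reported viability.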
TDP1 cell CPT: qHTS for Inhibitors of human tyrosyl-DNA phosphodiesterase 1 (TDP1): qHTS in cells in presence of CPT. chicken DT40 Tdp1-/-;hTDP1 cells + 20 nM CPT, ATP luminescence, 48 h. Potency, µM (highest dose often 46.2 µM), for inactives: at the highest dose activity change, negative = growth inhibition, actives largely listed as inhibitors. 420,000 compounds, 12% hits. AID 686979, 2013; further: potency means the concentration at half of the fitted maximal effect; nearly all actives have a fitted effect of over 55% in size
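Cell growth measured by CellTiter-Glo luminescence after a minimum 48 h, 37 C compound exposure with 20 nM CPT in Tdp1-knockout DT40 cells stably expressing hTDP1, seeded 400/well; qHTS titration format.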
HT1080NT lethal: qHTS for induction of synthetic lethality in tumor cells producing 2HG: qHTS for the HT-1080-NT fibrosarcoma cell line | HT-1080-NT fibrosarcoma viability, CellTiter-Glo ATP luminescence, 48 h | 360,000 compounds, 1.6% hits | AID 686970, 2013 | Potency, µM (series often up to 46.1 µM), for inactives: at the highest dose activity, negative = less viability, hits mostly cytotoxic;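 further: NT is the 2HG producing partner of a matched IDH1 knockdown line; potency means the concentration at half of the fitted maximal effect; 0% = DMSO-treated cells and -100% = media-only wells without cells; nearly all actives have a fitted effect of over 55% in size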
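HT-1080-NT fibrosarcoma cells (2HG-overproducing), 750 cells/well in RPMI with 5% FBS, dosed after 2 h and incubated 48 h at 37C. CellTiter-Glo luminescence normalized to DMSO and no-cell wells; concentration-response curves fitted and classed.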
Active calls of the source: *; ? = inconclusive; . = no result shown; [ ] = dose if it differs, or a comment. Unless noted, the call rests on the fitted dose curve; in most records, active means well fitted curve in the direction sought with a large enough effect; inconclusive means small, poorly fitted or top-dose-only effect, or another doubt; inactive means no such curve, though single readings can be large; an effect the other way counts as inactive or inconclusive. Unless noted, on the % scale 0 is the no-effect control and ±100 the full control effect.

SMILES	IL1B secr inh	DT40 TDP1 no CPT	HT1080 IDH1KD tx	TDP1 cell CPT	HT1080NT lethal
CC(=O)c1ccc(-c2cc([C@H]3[C@H]4C=CC[C@@H](C)[C@@H]4C(=O)N3Cc3ccccc3)ccc2F)cc1	-23	13µM*	?	15µM*	?
CCN1C(=O)[C@H]2[C@@H](c3ccc(-c4ccc(C(C)=O)cc4)cc3)N[C@@](C)(C(=O)OC)[C@H]2C1=O	33	-24%	9%	?	1%
O=C(COc1ccc(Br)cc1)NNC(=S)NC(=O)c1ccccc1[N+](=O)[O-]	30	21µM*	-29%	?	-24%
O=C(c1ccccc1)c1ccc(OCCCCN2CCCCC2)cc1	-11	-1%	-7%	-18%	-13%
Cc1ccc(CNc2ncnc3sc(C(=O)N4CCCC(C(N)=O)C4)c(C)c23)o1 (configuration not stated)	.	-21%	.	-12%[9.04 µM]	.
Cn1nccc1-c1coc2c(C(=O)NCc3ccccc3)cccc12	-10	?	-14%	?	-5%
CCN(CC)S(=O)(=O)c1ccc(N2CCOCC2)c(NC(=O)CNCCc2ccccc2)c1	-5	18µM*	-1%	18µM*	-1%
COC(=O)c1ccc2c(=O)n(CCCCCC(=O)O)c(=O)[nH]c2c1	-8	-10%	-5%	-6%	0%
Brc1ccc(OCc2nnnn2-c2ccccc2)cc1	-69*	?	-18%	0%	-17%
C=Cc1ccc(Cn2c(C(=O)O)c(CNCc3ccccc3)c3ccc(OC)cc32)cc1	.	15µM*	.	?	.
CCN(CC)CCCNC(=S)N1CCN(c2nc3ccccc3n2CC)CC1	-19	1%	-12%	33%	-20%
C(=NNc1nnn(Cc2ccccc2)n1)c1ccccc1	42	?	18µM*	?	9.2µM*
N#CC1=C(c2ccc(-c3ccccc3)cc2)COC1=O	?	-29%	-5%	-5%	15%
O=C(N/N=C/c1ccncc1)c1cc2c(ccc3ccccc32)o1	-3	-7%	6%	6%	-2%
CCN1C(=O)/C(=C/C=C2\C=CN(CC)c3ccccc32)SC1=S	-1	16µM*	14%	16µM*	13%
COc1ccc(CN(C)CC(=O)Nc2cc3oc4ccccc4c3cc2OC)c(OC)c1	-11	10µM*	-10%	13µM*	-2%
COc1cc(NC(=O)Cn2nc(C(F)(F)F)c(Br)c2C)cc([N+](=O)[O-])c1	-15	21µM*	-9%	15µM*	-14%
Cc1ccccc1OCC(=O)NNC(=O)Cn1[nH]c(=O)c2ccccc2c1=O	22	?	-21%	8.2µM*	-5%
COc1ccc(C(=O)NC(C)CCc2ccccc2)c(O)c1 (configuration not stated)	-55*	?	-16%	?	0%
COc1ccc(C(=O)N(Cc2ccc(N(C)C)cc2)Cc2ccco2)cc1Cl	.	15µM*	.	16µM*	.
COc1ccccc1CNc1nc(NCc2ccccc2)nc2ccsc12	-100*	15µM*	18µM*	23µM*	26µM*
Cc1c(C)n(Cc2ccc(F)cc2)c2ccc(C(=O)NCCN3CCOCC3)cc12	-9	16µM*	0%	?	-3%
CN(C)c1nccc(N(Cc2ccccc2)Cc2ccccc2)c1C#N	-13	29µM*	-2%[9.24 µM]	18µM*	-18%
